Experimental findings from PubChem BioAssay (NCATS) are described below.

“And” between values parts separate entries of the source, which are not always exact repeats. Identical values can stand only once. Records with an inconclusive call do not appear. A number with no mark means an inactive call. The source made the active and inactive calls. Unless noted, the call rests on the fitted dose curve; in most records, active means well fitted curve in the direction sought with a large enough effect; inconclusive means small, poorly fitted or top-dose-only effect, or another doubt; inactive means no such curve, though single readings can be large; an effect the other way counts as inactive or inconclusive.

For assay [1], the target named is Cellular tumor antigen p53 (Homo sapiens) (UniProt P04637). Briefly: Primary qHTS for small molecule compounds that upregulate eGFP-tagged delta133p53alpha (in N-terminal) cells. (AID 2060322).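 Further: cells pre-induced with doxycycline then dosed without doxycycline; series mostly up to about 56 µM; 0% = DMSO vehicle and 100% = reference activator; nearly all actives have a fitted effect of over 75% in size.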 The note with it: NCI-H358 eGFP-delta133p53alpha fluorescence, 24 h; activation: active compounds read high. A digest of the protocol: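 NCI-H358 cells pre-induced 24 h with 10 ng/ml doxycycline for eGFP-delta133p53alpha, plated dox-free and exposed 24 h at 37C to titrated compounds. Fixed, Hoechst-stained; gated GFP peak intensity by laser scanning cytometry, normalized to DMSO (0%) and 57.5 uM 5-azacytidine (100%).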

In assay [2] the target is Aldehyde dehydrogenase, mitochondrial (Homo sapiens) (UniProt P05091). Briefly: qHTS for Inhibitors of the Aldehyde Dehydrogenase Family (ALDH2) Confirmatory screens (AID 2061303; active means well fitted inhibition curve with a large enough effect; title and protocol of this record describe different tests; further: on the % scale 0 is the no-effect control and ±100 the full control effect; nearly all actives have a fitted effect of over 45% in size).
A short description of assay [3]: qHTS for Inhibitors of the Aldehyde Dehydrogenase Family (ALDH1A2, ALDH1A3, ALDH2, ALDH3A1) (AID 2061307). Further: nearly all actives have a fitted effect of over 50% in size. On Potency: test system not described further here; potency means the concentration at half of the fitted maximal effect.
In assay [4] the target is Aldehyde dehydrogenase, mitochondrial (Homo sapiens) (UniProt P05091). Put plainly: qHTS for Inhibitors of the Aldehyde Dehydrogenase Family (ALDH2) Primary screen (AID 2061308).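 Further: plate controls were vehicle for no effect and reference inhibitor for full effect; nearly all actives have a fitted effect of over 55% in size.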
Assay [5] deals with Retinaldehyde dehydrogenase 3 (Homo sapiens) (UniProt P47895). Put plainly: qHTS for Inhibitors of the Aldehyde Dehydrogenase Family (ALDH1A3) Confirmatory screens (AID 2061311). Further: nearly all actives have a fitted effect of over 60% in size. Further: potency means the concentration at half of the fitted maximal effect.
Assay [6] has as its target Retinal dehydrogenase 2 (Homo sapiens) (UniProt O94788). Briefly: qHTS for Inhibitors of the Aldehyde Dehydrogenase Family (ALDH1A2) Confirmation screens (AID 2061314). Further: nearly all actives have a fitted effect of over 65% in size.
Assay [7] addresses Retinaldehyde dehydrogenase 3 (Homo sapiens) (UniProt P47895). Briefly: qHTS for Inhibitors of the Aldehyde Dehydrogenase Family (ALDH1A3) Primary screen (AID 2061315).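 Further: plate controls were DMSO vehicle for no effect and reference inhibitor for full effect.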
Assay [8] addresses Aldehyde dehydrogenase 1A1 (Homo sapiens) (UniProt P00352). Briefly: qHTS for Inhibitors of the Aldehyde Dehydrogenase Family (ALDH1A1) Confirmatory screens (AID 2061316). Further: nearly all actives have a fitted effect of over 65% in size. Further: potency means the concentration at half of the fitted maximal effect.
Assay [9] has as its target Retinaldehyde dehydrogenase 3 (Homo sapiens) (UniProt P47895). Briefly: qHTS for Inhibitors of the Aldehyde Dehydrogenase Family (ALDH1A3) Validation screen (AID 2061312). Further: on the % scale 0 is the no-effect control and ±100 the full control effect; nearly all actives have a fitted effect of over 45% in size.
The nature of assay [10]: BET inhibitor-based combinations targeting novel dependencies in MECOM-rearranged (r) AML: UCSD-AML1 cell line (AID 2202235).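 Further: series mostly up to about 46 µM; plate controls were DMSO vehicle wells for no effect and blank wells for full effect; nearly all actives have a fitted effect of over 40% in size.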 A digest of the protocol: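 First, 500 cells per well were seeded; next, drugs were pinned as 11-point doses; then plates sat 48 hr in the incubator; finally CellTiter-Glo was added and luminescence read, with AUC and Z-AUC computed.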

Chain of Cellular tumor antigen p53 (Homo sapiens) (P04637 whole entry, looked up): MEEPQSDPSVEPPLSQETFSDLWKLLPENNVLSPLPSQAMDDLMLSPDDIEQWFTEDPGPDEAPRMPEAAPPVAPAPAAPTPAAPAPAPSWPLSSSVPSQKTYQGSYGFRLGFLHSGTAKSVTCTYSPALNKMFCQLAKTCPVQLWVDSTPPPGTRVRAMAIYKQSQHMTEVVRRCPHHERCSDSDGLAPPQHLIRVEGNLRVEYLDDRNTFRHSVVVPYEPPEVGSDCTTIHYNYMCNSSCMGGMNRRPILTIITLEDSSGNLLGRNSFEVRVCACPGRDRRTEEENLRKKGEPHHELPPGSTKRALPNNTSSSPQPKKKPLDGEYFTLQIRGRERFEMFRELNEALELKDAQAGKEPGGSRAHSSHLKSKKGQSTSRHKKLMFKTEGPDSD

For `COc1cccc(OC)c1C(=O)N[C@@H]1C(=O)N2[C@@H]1SC(C)(C)[C@@H]2C(=O)O`, the activation in assay [1] is -33.3% and -3%. Besides, the Potency entry in [2], in [3], in assay [4], in [5], in [6] and in assay [7] was “inactive” throughout. In assay [8], the Potency entry was “inactive”.
Consider `O=C(NCCN1CCN(c2cccc3ccc(O)cc23)CC1)c1ccc(F)cc1`, for which the activation in [1] is -8.04%. The Potency entry in [2], in assay [4] and in [6] was “inactive” each time. Besides, the Potency was 15.8 µM (active) in assay [3], 5.04 µM (active) in [5] and 10.1 µM (active) in [8].
Take `Cc1onc(-c2c(Cl)cccc2Cl)c1C(=O)N[C@@H]1C(=O)N2[C@@H]1SC(C)(C)[C@@H]2C(=O)O`: the activation in assay [1] is -9.21% and 6.21%. Also, the Potency entry in assay [2], in assay [3], in assay [4], in assay [5], in assay [9] and in assay [7] was “inactive” throughout. Also, the Potency entry in assay [8] was “inactive”.
As to `CC(C)(CC(=O)N1CCCC1)NCC(=O)N1C[C@@H](F)C[C@H]1C#N`, in assay [1], the activation was 0.333%. Also, the Potency result in assay [2], in [3], in assay [4], in assay [5], in assay [6] and in assay [7] was “inactive” each time. In assay [8], the Potency entry is “inactive”.
Regarding `CC(O)(C#Cc1ccc2c(c1)N(c1nc(N)ncc1Cl)CC2)c1nccs1` (stereo not given), the activation in assay [1] is -1.22%. For the same compound, the Potency entry in [2], in assay [3], in assay [4], in assay [5], in [6] and in assay [7] was “inactive” in each case. Moreover, in assay [10], the Potency result is “inactive”.
In the case of `N[C@H]1Cc2ccccc2N(O)C1=O`, the activation in [1] is 13.7%. In addition, the Potency result in assay [2], in [3], in assay [4], in assay [5], in [6] and in [7] was “inactive” each time. In addition, the Potency entry in [8] is “inactive”.
As to `CCNC(=O)OC1CCN(c2nncc3cc(OC)c(OC)cc23)CC1`, the activation in assay [1] was -7.67%. Moreover, the Potency entry in assay [2], in [3], in [4], in assay [5], in assay [6] and in [7] was “inactive” each time. In addition, the Potency result in [8] was “inactive”.
